Test results reported in PubChem BioAssay AID1159580 (chemical genetic matrix, 2015).
Several values for one entry are separate records, joined by “and”; a condition that tells them apart may be missing. Identical values can stand only once. Hit rate of the full screen: of about 5,500 compounds, about 2,000 (36%) were called active. Another 18% or so got no clear call; they are omitted. Rule as the data show it: active = normalized growth mostly below about 0.91 (no sharp cut-off); inconclusive = no clear call, values can overlap the other calls; inactive = mostly above about 0.92. The list shows a part of the results.

Experiment: chemical genetic growth profiling, strain panel (AID 1159580);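 also: tested at 20 µM; growth read once vehicle control cultures reached saturation at 30 °C; 1 = growth at the plate median or of vehicle wells; lower values mean less growth of the strain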
Settings: S. cerevisiae deletion strains, growth OD

Measured: normalized growth

NC[C@@H]1O[C@H](O[C@@H]2[C@@H](CO)OC(O[C@@H]3[C@@H](O)[C@H](N)C[C@H](N)[C@H]3OC3O[C@H](CN)[C@@H](O)[C@H](O)[C@H]3N)[C@@H]2O)[C@H](N)[C@@H](O)[C@@H]1O (some centres not stated)
inactive: locus YAL013W, strain DEP1, hits give low values 1 | locus YAL021C, strain ccr4, hits give low values 1.01 | locus YAL026C, strain drs2, hits give low values 1.02 | locus YAL030W, strain snc1, hits give low values 1.02 | locus YBL061C, strain skt5, hits give low values 1.03 | locus YBR009C, strain hhf1, hits give low values 1.03 | locus YBR021W, strain FUR4, hits give low values 0.966 | locus YBR023C, strain chs3, hits give low values 1.06 | locus YBR171W, strain sec66, hits give low values 1.04 | locus YBR229C, strain ROT2, hits give low values 1 | locus YBR231C, strain swc5, hits give low values 1.01 | locus YBR279W, strain paf1, hits give low values 1.01 | locus YCL011C, strain gbp2, hits give low values 1.03 | locus YCL016C, strain dcc1, hits give low values 1.05 | locus YCL029C, strain bik1, hits give low values 1.02 | locus YCL061C, strain MRC1, hits give low values 1.01 | locus YCL069W, strain vba3, hits give low values 1.02 | locus YCR088W, strain abp1, hits give low values 1.02 | locus YDL005C, strain med2, hits give low values 1.01 | locus YDL035C, strain GPR1, hits give low values 1.01 | locus YDL040C, strain nat1, hits give low values 1.02 | locus YDL074C, strain BRE1, hits give low values 1.01 | locus YDL101C, strain DUN1, hits give low values 1.01 | locus YDL134C, strain PPH21, hits give low values 1 | locus YDL185W, strain tfp1, hits give low values 1.01 | locus YDL192W, strain arf1, hits give low values 1.02 | locus YDR001C, strain nth1, hits give low values 1.02 | locus YDR069C, strain doa4, hits give low values 1.03 | locus YDR101C, strain arx1, hits give low values 1 | locus YDR137W, strain rgp1, hits give low values 1.06 | locus YDR150W, strain NUM1, hits give low values 1.01 | locus YDR159W, strain sac3, hits give low values 0.997 | locus YDR162C, strain NBP2, hits give low values 1.01 | locus YDR195W, strain ref2 1.01 | locus YDR297W, strain sur2, hits give low values 1.02 | locus YDR318W, strain mcm21, hits give low values 1.01 | locus YDR334W, strain swr1, hits give low values 1.02 | locus YDR335W, strain msn5, hits give low values 1.02 | locus YDR388W, hits give low values 1.01 | locus YDR392W, strain spt3, hits give low values 0.944 | locus YDR502C, strain sam2, hits give low values 1.03 | locus YEL003W, strain gim4, hits give low values 1.02 | locus YEL037C, strain rad23, hits give low values 1.03 | locus YEL061C, strain CIN8 (second series), hits give low values 1.03 | locus YEL061C, strain CIN8, hits give low values 1.01 | locus YER015W, strain faa2, hits give low values 1.03 | locus YER016W, strain bim1, hits give low values 1.02 | locus YER110C, hits give low values 1.01 | locus YER111C, strain swi4, hits give low values 1.02 | locus YER155C, strain BEM2 (second series), hits give low values 0.973 | locus YER155C, strain BEM2, hits give low values 1.01 | locus YER167W, strain BCK2, hits give low values 1.02 | locus YFR010W, strain ubp6, hits give low values 1.03 | locus YGL078C, strain dbp3, hits give low values 1.01 | locus YGL086W, strain mad1, hits give low values 1 | locus YGL167C, strain pmr1, hits give low values 1.03 | locus YGL173C, strain kem1, hits give low values 1.03 | locus YGL227W, strain vid30, hits give low values 1.03 | locus YGL240W, strain doc1, hits give low values 1 | locus YGL248W, strain PDE1, hits give low values 1.01 | locus YGL253W, strain hxk2, hits give low values 1.03 | locus YGR078C, strain PAC10, hits give low values 1.02 | locus YGR135W, strain pre9, hits give low values 1.07 | locus YGR229C, strain SMI1, hits give low values 1 | locus YGR252W, strain gcn5, hits give low values 0.957 | locus YHR013C, strain ard1, hits give low values 1.05 | locus YHR027C, strain rpn1, hits give low values 1.03 | locus YHR030C, strain SLT2, hits give low values 1.02 and 0.985 | locus YHR079C, strain IRE1 (second series), hits give low values 1.02 | locus YHR079C, strain IRE1, hits give low values 0.983 | locus YHR094C, strain hxt1, hits give low values 1.01 | locus YHR129C, strain ARP1, hits give low values 1 | locus YHR142W, strain chs7, hits give low values 1.05 | locus YHR200W, strain rpn10, hits give low values 1.03 | locus YIL066C, strain RNR3, hits give low values 1.03 | locus YIL073C, strain SPO22, hits give low values 1.07 | locus YIL125W, strain kgd1, hits give low values 1.02 | locus YIR030C, strain dcg1, hits give low values 1.01 | locus YJL092W, strain hpr5, hits give low values 1.03 | locus YJL095W, strain BCK1 (second series), hits give low values 1.03 | locus YJL095W, strain BCK1, hits give low values 1.02 and 0.991 | locus YJL115W, strain asf1, hits give low values 1.03 | locus YJL129C, strain trk1, hits give low values 1.06 | locus YJL134W, strain LCB3, hits give low values 0.993 | locus YJL154C, strain vps35, hits give low values 1.02 | locus YJL164C, strain tpk1, hits give low values 1.01 | locus YJL166W, strain qcr8, hits give low values 1.04 | locus YJL168C, strain set2, hits give low values 1.01 | locus YJL187C, strain SWE1 (second series), hits give low values 1.01 | locus YJL187C, strain SWE1, hits give low values 1.01 | locus YJR043C, strain POL32, hits give low values 1.01 | locus YJR066W, strain TOR1, hits give low values 0.929
